CendR NRP1 mod: alters CendR peptide binding to human NRP-1. O14786. FAM-RPARPAR peptide binding to NRP-1, fluorescence polarization. inhibition, % at 25 µM. hit rate 0.85% among 360,000;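 active = inhibition or corrected inhibition above about 18%, plus a signal ratio from 0.5 to 1.5, limit read from the data, passing the limit was not always enough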
TPT1 inh: C. albicans TPT1 enzyme inhibition; recombinant caTPT1, FP RNA substrate dephosphorylation; inhibition, % at 5 µM; hit rate 0.81% among 300,000;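 active = inhibition above the mean of all tested compounds plus 3 SD, set per screening campaign, cut at about 24% in these data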;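 note: plate controls were DMSO alone for no effect and ferristatin control at 100 nM for full effect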
Rpn11 block: Rpn11 (human) deubiquitinase inhibition; O00487; human 26S proteasome, Ub4-pepOG fluorescence polarization; 20S core pre-blocked with epoxomicin; inhibition, % at 20 µM; hit rate 0.59% among 360,000; AID 588493;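 active = inhibition at 20 µM, scaled to each plate's controls, above about 33%, limit read from the data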
Target sequence (O00487 whole entry, looked up): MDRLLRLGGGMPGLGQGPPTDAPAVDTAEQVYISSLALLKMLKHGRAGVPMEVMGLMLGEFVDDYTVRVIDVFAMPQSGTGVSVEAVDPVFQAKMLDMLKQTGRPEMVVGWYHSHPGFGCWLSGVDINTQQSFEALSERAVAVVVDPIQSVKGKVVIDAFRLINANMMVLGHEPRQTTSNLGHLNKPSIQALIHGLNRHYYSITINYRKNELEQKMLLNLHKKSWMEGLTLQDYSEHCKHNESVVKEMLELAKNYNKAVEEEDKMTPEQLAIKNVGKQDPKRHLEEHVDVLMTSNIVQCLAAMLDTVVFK
CTSL1 counter: cathepsin L1 inhibition, PFM18AAP counter-screen | recombinant F. hepatica cathepsin L1, Z-Leu-Arg-MCA fluorescence | inhibition, % at 5.96 µM | hit rate 0.49% among 300,000 | AID 1906;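 active = inhibition above the mean of all tested compounds plus 3 SD, set per screening campaign, cut at about 17% in these data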;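 note: 0% = plate median of test compound wells and 100% = 1 µM Z-Phe-Ala-diazomethylketone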
PHOSPHO1 inh: inhibitors of human PHOSPHO1 phosphatase. Q8TCT1. recombinant PHOSPHO1, absorbance phosphatase assay. inhibition, % at 13.3 µM. hit rate 1.1% among 290,000. AID 1565; in the data active = inhibition above about 60%
Target sequence (Q8TCT1 whole entry, looked up): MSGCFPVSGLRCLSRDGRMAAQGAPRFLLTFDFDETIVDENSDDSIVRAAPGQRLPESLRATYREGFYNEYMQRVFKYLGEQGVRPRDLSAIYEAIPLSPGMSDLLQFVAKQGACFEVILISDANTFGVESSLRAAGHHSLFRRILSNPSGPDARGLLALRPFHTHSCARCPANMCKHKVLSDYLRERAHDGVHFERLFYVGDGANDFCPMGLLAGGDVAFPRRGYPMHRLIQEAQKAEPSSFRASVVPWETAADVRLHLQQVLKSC
HNF4A DNA FP: change in binding of human HNF4 alpha to DNA; P41235; HNF4a-FITC DNA binding, fluorescence polarization, 1 h; activity change, % at 10 µM; hit rate 0.3% among 360,000; in the data active = activity change above about 30%, passing the limit was not always enough
An asterisk follows results filed as active; nt = no result given. An excerpt weighted towards active compounds, which were near 3.3% of everything screened.

SMILES | CendR NRP1 mod | TPT1 inh | Rpn11 block | CTSL1 counter | PHOSPHO1 inh | HNF4A DNA FP
CCCn1c(CCC(=O)Nc2ccccc2Cc2ccccc2)nc2cc(S(=O)(=O)N3CCOCC3)ccc21 | -11 | 5 | 7 | 2 | 6 | 3
CC1(C(=O)NC2CCCCCCC2)CCC(=O)N1Cc1cccs1 (centres undefined) | 0 | -1 | 1 | 6 | -4 | -1
COc1ccc(-c2nnc(N3CCOCC3)c3ccccc23)cc1 | 7 | -1 | -1 | 19* | 24 | 3
N/C(=N\OC(=O)CCC1CCCC1)c1ccncc1 | -3 | -1 | 3 | -6 | 48 | 0
Cc1ccc(N2C(=NC(=O)c3ccccc3)SC3CS(=O)(=O)CC32)cc1 (centres undefined) | 12 | 2 | 1 | 2 | -24 | -4
N#Cc1c(-c2ccc(Cl)cc2)c(-c2ccc(Cl)cc2)nn(CCO)c1=O | 8 | nt | 10 | nt | nt | 1
Cc1cccc(C(=O)OCC(=O)Nc2c(C)n(C)n(-c3ccccc3)c2=O)c1 | 19* | nt | 2 | nt | nt | 3
CCOC(=O)Cc1ccc(NS(=O)(=O)c2ccc(SC)cc2)cc1 | 25* | -2 | 5 | 2 | -4 | 1
Fc1ccc(CNCc2ccco2)cc1 | 15 | -2 | 8 | -6 | 11 | -2
O=C(NN=Cc1c(O)ccc2ccccc12)c1ccncc1 | 144 | nt | nt | nt | nt | 143
C/C=C(\CS(=O)(=O)c1ccccc1)S(=O)(=O)c1ccccc1 | -2 | 1 | 5 | 2 | -27 | -3
CCOC(=O)c1c(N)nn(C(=O)C(C)C)c1-c1ccccc1 | 22* | -2 | 3 | 0 | 9 | 0
CCOc1ccc(-n2c(O)cc(=O)[nH]c2=O)cc1 | 1 | 17 | 5 | 0 | 3 | 4
CCC1=NN2C(=N)/C(=C/c3c(C)nn(-c4ccccc4)c3Cl)C(=O)N=C2S1 | -1 | 2 | 0 | -8 | -11 | 0
CCOC(=O)c1cc2c(=O)n3ccccc3nc2n(CC2CCCO2)c1=NC(=O)/C=C/c1ccccc1 (centres undefined) | 29* | -1 | 4 | 2 | 32 | -3
CCN(CC)c1ccc(/C=C2\CCC(/C=C(\C#N)C(=O)Nc3ccccc3F)=C2N2CCOCC2)cc1 | -64 | nt | 29 | nt | -9 | 18
O=[N+]([O-])c1ccc(S(=O)(=O)N2CCN=C2SCc2ccc(F)cc2)cc1 | 8 | 0 | 1 | 0 | 27 | 0
Cn1c(COc2ccccc2)nnc1SCC(=O)Nc1ccc2c(c1)OCO2 | -6 | 2 | -4 | -3 | 61* | -3
Cc1cc2ccccn2c1C(=O)c1ccc(Cl)cc1 | -8 | 2 | 11 | -1 | 64* | 2
CCOC(=O)C1=CN(Cc2cccc(-c3ccc(Cl)nc3)c2)S(=O)(=O)N(C)C1C (centres undefined) | 3 | nt | 9 | nt | nt | 2
COC(=O)c1ccc(COc2ccc(/C=N/Nc3cccc(C(=O)O)c3)cc2)cc1 | -29 | 2 | -1 | -4 | 68* | -7
COCCNC(=O)/C(C#N)=C/c1ccc2c(c1)OCO2 | 35* | 0 | 4 | 4 | 20 | 7
Cc1ccc(C(=O)Nc2ccc(C(=O)N/N=C/c3ccncc3)cc2)cc1 | nt | 0 | nt | -2 | 28 | nt
Cc1ccc(CNC(=O)COC(=O)c2ccc(Cl)c(N)c2)cc1 | 1 | 1 | 7 | -5 | 9 | -2
CCCCn1c(NC(=O)c2ccco2)c(S(=O)(=O)c2ccc(C)cc2)c2nc3ccccc3nc21 | -160 | nt | nt | nt | -3 | 68*
SMILES | CendR NRP1 mod | TPT1 inh | Rpn11 block | CTSL1 counter | PHOSPHO1 inh | HNF4A DNA FP
O=C(CN(c1cccc(Br)c1)S(=O)(=O)c1ccccc1)N/N=C/c1cc([N+](=O)[O-])ccc1O | 50* | -2 | -2 | -4 | nt | -4
COc1cc(=O)n(C)c2c(OCC3OC(C)(C)OC3(C)C)cccc12 (centres undefined) | -26 | -2 | -1 | 4 | -1 | -2
Cc1ccc(CSc2nnc(-c3ccccc3N)c(=O)[nH]2)cc1 | -24 | 3 | 8 | 1 | 102* | 0
N#Cc1nccnc1N1CCN(C(=O)Nc2ccccc2)CC1 | -1 | -2 | -2 | -3 | 24 | -4
O=C(Nc1cnc2sc3c(n2c1=O)CCCC3)c1ccc(F)cc1 | 12 | -2 | 2 | 3 | 16 | -2
CC(=O)c1ccc(NC2=C(N3CCOCC3)C(=O)c3ccccc3C2=O)cc1 | 9 | -1 | 5 | 35* | 31 | -1
CS(=O)(=O)N(CC(=O)Nc1ccccc1F)C1CCCCC1 | 23* | 2 | -2 | 4 | 25 | -4
Cc1ccc(C(CCN(Cc2ccccc2)C(=O)c2ccco2)c2ccco2)cc1 (centres undefined) | -39 | 5 | 24 | 4 | -2 | -13
C=CCNc1ncnc2c1ncn2[C@H]1CN(CCOC)C[C@@H](CO)O1 | 2 | nt | -2 | nt | nt | 6
COCCCNC(=S)N1CCN(S(=O)(=O)c2ccc(OC)cc2)CC1 | 1 | -8 | -4 | 1 | -25 | 3
Cc1cc(C(=O)CSc2nc3ccccc3o2)c(C)n1CC1CCCO1 (centres undefined) | 6 | 0 | 3 | 4 | 93* | 2
Cc1ccccc1NS(=O)(=O)c1ccc(C(=O)OCC(=O)NCC(C)C)cc1 | 5 | -2 | 2 | 1 | 43 | 31*
O=C(NCC(c1cccs1)N1CCOCC1)C1CCN(S(=O)(=O)c2ccccc2C(F)(F)F)CC1 (centres undefined) | 5 | 1 | 3 | -1 | 38 | -1
COCCN(C(=O)CN1CCCc2ccccc21)c1c(N)n(Cc2ccccc2)c(=O)[nH]c1=O | 26* | 11 | -18 | 2 | 47 | 4
O=C(CCl)NC1CCCc2ccccc21 (centres undefined) | -3 | -3 | -2 | 27* | 47 | -2
Cc1[nH]n(C(N)=S)c(=O)c1N=Nc1ccc([N+](=O)[O-])cc1Cl | 39* | nt | 3 | nt | -3 | 1
Cc1ccc(S(=O)(=O)N2C[C@H]3[C@H]4C(=O)N(c5ccccc5)C(=O)[C@H]4CC(=O)[C@H]3[C@@H]2c2cccc3ccccc23)cc1 | 8 | nt | 17 | nt | nt | -5
CCc1nnc(SCC(=O)Nc2ccc3c(c2)OCO3)n1CC | 28* | -1 | 0 | 0 | 56 | -5
Cc1sc2nc3c(SC(C)C(=O)O)cc(C(=O)c4ccccc4O)cn3c(=O)c2c1C (centres undefined) | -76 | 11 | 6 | 3 | -14 | 5
CC(=O)Nc1ccc(NC(=O)CN(c2ccc([N+](=O)[O-])cc2)S(=O)(=O)c2ccccc2)cc1 | -16 | 1 | 6 | -1 | 67* | 0
Cc1nc2c(=O)[nH]c3ccccc3c2o1 | 2 | -1 | 0 | -6 | 28 | -1
c1ccc(-c2nn3c(Cn4nnc5ccccc54)nnc3s2)cc1 | 1 | 0 | 1 | 2 | 69* | -3
COc1ccc(/C=N/NC(=O)c2cccc(NC(=O)c3ccccc3Cl)c2)c(OC)c1 | 32* | -2 | 6 | 5 | -15 | -1
COC(=O)c1ccccc1NC(=O)c1cc2ccccc2o1 | -6 | -4 | -1 | 1 | 25 | -1
Cc1cccc(Cl)c1NC(=O)N1CCCN(c2ncccc2[N+](=O)[O-])CC1 | -3 | -4 | -1 | -1 | 25 | 0
O=C(CSc1nccn1-c1ccc(Cl)cc1)NCc1ccc2c(c1)OCO2 | -2 | -3 | -1 | -2 | 68* | -5

From PubChem
